Assay [1] can be described thus: qHTS assay to identify small molecule antagonists of the estrogen related receptor (ERR) signaling pathway from Tox21 library - cell viability counter screen (AID 1224834). Also: nearly all actives have a fitted effect of over 30% in size. Also: potency is read from the fitted curve at half-maximal effect. The procedure, abridged: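 CellTiter-Fluor fluorescence measured; ERR cells; 17.5 h compound incubation at 37 C; 30 min reagent step.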
Assay [2] deals with Luciferin 4-monooxygenase (Photinus pyralis) (UniProt P08659). The experiment in a line: qHTS assay to identify small molecule inhibitors of firefly luciferase (AID 1224835). Also: nearly all actives have a fitted effect of over 25% in size. The procedure, abridged:
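Biochemical qHTS: compounds run as interplate titrations against purified firefly enzyme, with D-luciferin and ATP each at its KM concentration. Light output recorded by CCD imaging.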
(In general: In qHTS, concentration-response curves come from the screen itself.)

The nature of assay [3]: qHTS assay to identify small molecule agonists of the constitutive androstane receptor (CAR) signaling pathway - cell viability counter screen (AID 1224836). Also: nearly all actives have a fitted effect of over 45% in size. The procedure, abridged:
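HepG2-CYP2B6-hCAR, 2500 cells/well, 4 h pre-incubation; cpd 15 conc + PK11195 0.75 uM final; 23 h, 37 C/5% CO2; CellTiter-Fluor, fluorescence.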

Assay [4] can be described thus: qHTS assay to identify small molecule antagonists of the constitutive androstane receptor (CAR) signaling pathway - cell viability counter screen (AID 1224837). Also: nearly all actives have a fitted effect of over 45% in size. The procedure, abridged:
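Using CellTiter-Fluor, viability is scored in HepG2 cells stably carrying hCAR and a 2.2kb CYP2B6 reporter after 23 hr compound exposure across 15 concentrations, with CITCO present at 50 nM.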

For assay [5], the target named is Nuclear receptor subfamily 1 group I member 3 (Homo sapiens) (UniProt Q14994). The experiment in a line: qHTS assay to identify small molecule antagonists of the constitutive androstane receptor (CAR) signaling pathway (AID 1224838).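 Also: HepG2 cells stably expressing hCAR with CYP2B6 luciferase reporter stimulated by CITCO; nearly all actives have a fitted effect of over 40% in size.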 A digest of the protocol: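 Reporter luminescence was quantified after 24 h exposure of hCAR/CYP2B6-2.2kb double-stable HepG2 cells to compounds at 15 concentrations in the presence of 50 nM CITCO final.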

Assay [6] shares this target. The experiment in a line: qHTS assay to identify small molecule agonists of the constitutive androstane receptor (CAR) signaling pathway (AID 1224839).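 Also: HepG2 cells stably carrying human CAR and a CYP2B6 luciferase reporter; nearly all actives have a fitted effect of over 15% in size.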 The procedure, abridged:
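HepG2-CYP2B6-hCAR cells, 2500/well, 4 h pre-incubation; compounds 15 conc.; PK11195 0.75 uM final; 24 h, 37 C/5% CO2; ONE-Glo luciferase read.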

A short description of assay [7]: qHTS assay to identify small molecule antagonists of the estrogen related receptor signaling pathway with the pleiotropic PPARgamma coactivator (PGC) from Tox21 10K library - cell viability counter screen (AID 1224840; active = well fitted cell-killing curve with a large enough effect in the repeat runs, not every such curve was filed as active; also: nearly all actives have a fitted effect of over 40% in size). The procedure, abridged: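 Here the PGC/ERR cells serve as a cytotoxicity control: they are exposed to compounds for 17.5 hours at 37 C, and live-cell signal is quantified using CellTiter-Fluor fluorescence.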

Assay [8] in a line: qHTS assay to identify small molecule antagonists of the estrogen related receptor signaling pathway with the pleiotropic PPARgamma coactivator (PGC) from Tox21 10K library (AID 1224841; call rule not given here; also: actives are mostly falling curves and most rising ones were filed inactive; nearly all actives have a fitted effect of over 50% in size; also: potency is read from the fitted curve at half-maximal effect). The procedure, abridged: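 Each well held 2,000 PGC/ERR cells, pre-incubated six hours (37 C, 5% CO2). Test substances in DMSO were added by pin tool and left for 18 h at 37 C before luciferase detection by One-Glo.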

The nature of assay [9]: qHTS assay to identify small molecule agonists of the estrogen related receptor signaling pathway with the pleiotropic PPARgamma coactivator (PGC) from Tox21 10K library (AID 1224842). Also: nearly all actives have a fitted effect of over 15% in size. The procedure, abridged: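 PGC/ERR reporter cell line, 2,000 cells per well, incubated 6 h at 37 C before 23 nL compound in DMSO was added. After 18 h at 37 C, One-Glo luminescence read following 30 min at room temperature.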

For assay [10], the target named is Thyrotropin receptor (Homo sapiens) (UniProt P16473). Briefly: qHTS assay to identify small molecule agonists of the thyroid stimulating hormone receptor (TSHR) signaling pathway (AID 1224843; calls by dose curve; also: nearly all actives have a fitted effect of over 45% in size). A digest of the protocol: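 TSHR-HEK293 cells in agonist mode, 30 min room-temperature step, then cAMP measured by competitive HTRF (cAMP-d2 with anti-cAMP cryptate) after 1 h at room temperature. Tested at 15 concentrations in triplicate.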

Assay [11] in a line: qHTS assay to identify small molecule agonists of the hypoxia (HIF-1) signaling pathway - cell viability counter screen (AID 1224844; calls by dose curve; also: nearly all actives have a fitted effect of over 50% in size; also: potency is read from the fitted curve at half-maximal effect). The procedure, abridged:
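Multiplexed with the HRE beta-lactamase assay, this viability read used CellTiter-Glo luminescence (30 min, RT) on HRE-bla ME-180 cells treated 17 hrs with compounds in 0.5% dialyzed FBS medium.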

A short description of assay [12]: qHTS assay to identify small molecule agonists of H2AX (AID 1224845; active = well fitted activation curve with a large enough effect in the signal ratio in the repeat runs, not every such curve was filed as active; the % refers to the signal ratio). The procedure, abridged: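 Wild-type CHO-K1 cells, plated overnight, exposed 3hr at 37C to 15 concentrations (0.76% DMSO final). Lysed, then HTRF anti-pH2AX (S139) cryptate and anti-H2AX-d2 antibodies, 24 hr room temperature; 665/620 nm emission read.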
Assay [13] is described as follows: qHTS assay to identify small molecule agonists of the hypoxia (HIF-1) signaling pathway (AID 1224846; active = well fitted activation curve with a large enough effect in the signal ratio in the repeat runs, not every such curve was filed as active; the % refers to the signal ratio). A digest of the protocol:
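Hypoxia-pathway activation was scored as increased beta-lactamase from an HRE-controlled reporter in ME-180 cells; plated at 2,000 cells per well with 0.5% dialyzed FBS, they were exposed 17 hrs to compounds and then given CCF4-AM.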

Assay [14] is described as follows: qHTS assay to identify small molecule agonists of H2AX - cell viability counter screen (AID 1224847; calls by dose curve; also: top concentration of the series differs between compounds; nearly all actives have a fitted effect of over 30% in size). The procedure, abridged:
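Cells plated first: CHO-K1, 1000 per well in 10% FBS medium, incubated overnight at 37C. Then 15-point compound titration added (final DMSO 0.76%) for 3 hr. Finally CellTiter-Glo added and luminescence read.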

The nature of assay [15]: qHTS assay to identify small molecule antagonists of the estrogen related receptor (ERR) signaling pathway from Tox21 library (AID 1224848). Also: nearly all actives have a fitted effect of over 50% in size. Also: potency is read from the fitted curve at half-maximal effect. The procedure, abridged:
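ERR reporter cell line (from NTP) seeded 2,000 cells/well, rested 6 h at 37 C/5% CO2, then pin-dosed with compounds in DMSO. After 18 h at 37 C, ONE-Glo added; luminescence read after 30 min at room temperature.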

Assay [16] is described as follows: qHTS assay to identify small molecule agonists of the estrogen related receptor (ERR) signaling pathway from Tox21 library (AID 1224849; calls by dose curve; also: nearly all actives have a fitted effect of over 15% in size). The note with it: ERR reporter cell line, ONE-Glo luciferase, 18 h. The procedure, abridged: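 Six hours post-seeding at 37 C/5% CO2, ERR cells receive DMSO-solubilised compounds; after 18 h at 37 C, ONE-Glo reagent is applied and luminescence recorded.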

Assay [17] is described as follows: qHTS RealTime-Glo MT Cell Viability Assay in HepG2 cells - 24 hour (AID 1224867). Also: nearly all actives have a fitted effect of over 50% in size. A digest of the protocol: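 Real-time, nonlytic viability: 600 HepG2 cells/well mixed with NanoLuc enzyme plus prosubstrate; 5 h settle, compound (DMSO) added by pintool; luminescence monitored over 40 h at 37 C.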
The nature of assay [18]: qHTS RealTime-Glo MT Cell Viability Assay in HEK293 cells - 32 hour (AID 1224868). Also: nearly all actives have a fitted effect of over 50% in size. Also: potency is read from the fitted curve at half-maximal effect. A digest of the protocol:
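Cells + reagent dispensed (600 cells/well, HEK293) → 5 h at 37 C/5% CO2 → 23 nL compound in DMSO pinned → 40 h at 37 C → luminescence read at 0, 8, 16, 24, 32, 40 h.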

Assay [19] in a line: A CellTox Green Cytotoxicity Assay to monitor cytotoxicity in HEK293 cells - 0 hour (AID 1224869). Also: nearly all actives have a fitted effect of over 50% in size. The procedure, abridged:
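Seeding of HEK293 cells together with cytotoxicity dye preceded a 5 h incubation at 37 C/5% CO2. Test compounds in DMSO were then added and fluorescence monitored across 40 h.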

Assay [20] can be described thus: qHTS assay to identify small molecule agonists of the estrogen related receptor signaling pathway with the pleiotropic PPARgamma coactivator (PGC) (AID 1224823). The procedure, abridged: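 Steps: plate PGC/ERR cells at 2,000 cells/well; incubate 6 h, 37 C/5% CO2; pin-transfer compounds (DMSO); incubate 18 h, 37 C; add One-Glo; 30 min RT; read luminescence.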

Values joined by “and” are separate entries in the source; they are usually repeats but may differ in a detail not shown here. Identical values can stand only once. Results filed as inconclusive are left out. Some structures have more than one record in an assay (separate samples or runs), and their calls can disagree. Active and inactive are the calls of the source. Unless noted, calls follow the shape of the dose curve; as a rule, active = well fitted curve in the direction sought with a large enough effect in the repeat runs; inconclusive = weak or mixed curves; inactive = no such curve, though single readings can be large; an effect the other way counts as inactive or inconclusive.
% is scaled to controls: 0 for no effect and ±100 for the full control effect.

Sequence of Thyrotropin receptor (Homo sapiens) (P16473 whole entry, looked up): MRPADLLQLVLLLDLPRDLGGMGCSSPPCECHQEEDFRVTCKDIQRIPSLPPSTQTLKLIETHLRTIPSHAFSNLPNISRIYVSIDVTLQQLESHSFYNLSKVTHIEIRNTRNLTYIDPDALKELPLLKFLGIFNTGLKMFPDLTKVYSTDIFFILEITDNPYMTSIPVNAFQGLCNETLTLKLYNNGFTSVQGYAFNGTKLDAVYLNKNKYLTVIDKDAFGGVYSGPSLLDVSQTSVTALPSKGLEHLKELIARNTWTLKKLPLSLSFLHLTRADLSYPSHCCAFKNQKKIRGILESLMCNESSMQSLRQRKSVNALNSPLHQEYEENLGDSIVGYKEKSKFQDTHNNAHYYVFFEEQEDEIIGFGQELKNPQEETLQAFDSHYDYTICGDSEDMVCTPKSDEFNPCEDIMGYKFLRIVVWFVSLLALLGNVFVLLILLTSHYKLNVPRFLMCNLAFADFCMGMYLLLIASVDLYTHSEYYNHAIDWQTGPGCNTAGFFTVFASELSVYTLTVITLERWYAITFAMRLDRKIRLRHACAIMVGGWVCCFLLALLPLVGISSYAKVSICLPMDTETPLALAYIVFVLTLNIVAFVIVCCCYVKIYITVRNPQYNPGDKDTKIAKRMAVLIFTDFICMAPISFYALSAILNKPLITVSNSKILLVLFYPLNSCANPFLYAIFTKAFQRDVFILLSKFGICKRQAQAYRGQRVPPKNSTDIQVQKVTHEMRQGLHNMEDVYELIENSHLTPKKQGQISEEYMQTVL
Sequence of Luciferin 4-monooxygenase (Photinus pyralis) (P08659 whole entry, looked up): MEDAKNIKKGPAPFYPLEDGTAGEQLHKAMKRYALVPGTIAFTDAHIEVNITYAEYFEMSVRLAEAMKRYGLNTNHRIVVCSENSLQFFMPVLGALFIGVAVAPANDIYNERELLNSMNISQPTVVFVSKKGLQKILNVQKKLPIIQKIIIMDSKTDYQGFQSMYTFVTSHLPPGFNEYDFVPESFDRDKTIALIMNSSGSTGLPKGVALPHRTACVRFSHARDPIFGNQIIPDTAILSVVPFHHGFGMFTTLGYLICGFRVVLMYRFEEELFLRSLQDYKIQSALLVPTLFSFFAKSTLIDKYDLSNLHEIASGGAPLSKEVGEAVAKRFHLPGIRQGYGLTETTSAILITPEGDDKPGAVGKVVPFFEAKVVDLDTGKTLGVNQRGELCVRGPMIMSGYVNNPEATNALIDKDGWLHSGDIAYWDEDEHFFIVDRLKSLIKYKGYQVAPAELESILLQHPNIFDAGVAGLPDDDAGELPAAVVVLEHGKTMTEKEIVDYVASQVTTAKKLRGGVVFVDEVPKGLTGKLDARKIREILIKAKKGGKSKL
Sequence of Nuclear receptor subfamily 1 group I member 3 (Homo sapiens) (Q14994 whole entry, looked up): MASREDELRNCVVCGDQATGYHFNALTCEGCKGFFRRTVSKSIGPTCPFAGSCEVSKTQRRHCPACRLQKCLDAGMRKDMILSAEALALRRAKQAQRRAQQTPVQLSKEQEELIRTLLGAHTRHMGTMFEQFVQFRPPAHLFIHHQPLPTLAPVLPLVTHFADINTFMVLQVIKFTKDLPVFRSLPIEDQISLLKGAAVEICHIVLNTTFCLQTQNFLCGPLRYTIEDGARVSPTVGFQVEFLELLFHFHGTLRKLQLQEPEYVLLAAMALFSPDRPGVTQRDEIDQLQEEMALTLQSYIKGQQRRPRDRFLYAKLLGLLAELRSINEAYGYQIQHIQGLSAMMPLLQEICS

`C=C(C)C(=O)OCCCCCCCCCCCC`: the Potency entry in assay [1], in assay [2], in [3], in [4], in assay [5] and in assay [6] was “inactive” each time. Also, the Potency entry in assay [7], in [8], in [9], in assay [10], in assay [11] and in assay [12] was “inactive” in each case. Also, the Potency entry in assay [14], in assay [15], in [17], in assay [18] and in [19] was “inactive” each time. Also, the compound was classed as inactive in assay [13]. For the same compound, the activity change, positive = activation in assay [16] (at 92.4 µM (top of the series)) was 5.32% (inactive) and 1.41% (inactive).
`CCc1ccccc1O`: the Potency result in assay [1], in assay [2], in assay [3], in assay [4], in assay [5] and in assay [6] was “inactive” in each case. Besides, the Potency result in assay [7], in [10], in assay [11], in assay [12], in assay [14] and in [17] was “inactive” each time. In addition, the Potency result in assay [19] is “inactive”. The outcome in [13] was inactive.
Turning to `CS(=O)(=O)Nc1ccc([N+](=O)[O-])cc1Oc1ccccc1`, the Potency entry in [20], in assay [4], in assay [5], in assay [6], in [8] and in assay [9] was “inactive” each time. Moreover, the Potency entry in assay [10], in assay [11], in assay [12], in assay [14], in [17] and in assay [18] was “inactive” throughout. For the same compound, the Potency result in assay [19] is “inactive”. Further, the Potency in [1] is 30.6 µM (active); in [15], 38.6 µM (active). In addition, the figures for the activity change, positive = activation in assay [16] (at 42.5 µM (top of the series)) and in assay [16] (at 92.4 µM (top of the series)) were -19.6% (inactive) and -48.5% (inactive), respectively.
`CC1CC(OC(=O)c2ccccc2O)CC(C)(C)C1` (stereo unspecified): the Potency result in assay [1], in assay [2], in assay [3], in [4], in [5] and in [6] was “inactive” each time. The Potency entry in assay [7], in assay [10], in assay [12], in assay [17] and in [19] was “inactive” throughout. Besides, in [11], the Potency is 48.5 µM (active) and inactive.
As for `CC1=C(/C=C/C(C)=C/C=C/C(C)=C/CO)C(C)(C)CCC1`, the Potency entry in assay [1], in assay [2], in assay [3], in assay [4], in [5] and in [7] was “inactive” in each case. In addition, the Potency result in [8], in assay [9], in assay [11], in [12], in assay [15] and in assay [17] was “inactive” each time. For the same compound, the Potency result in [18] and in [19] was “inactive” in each case. Further, the compound was classed as inactive in assay [13]. Moreover, in assay [16] (at 92.4 µM (top of the series)), the activity change, positive = activation is -2.72% (inactive) and -18.5% (inactive).
Turning to `CCCCCCCCCCCCOCC1CO1` (stereo unspecified), the Potency entry in assay [1], in assay [2], in assay [3], in assay [4], in [5] and in assay [6] was “inactive” in each case. Further, the Potency result in assay [7], in assay [8], in [9], in [10], in assay [11] and in assay [12] was “inactive” in each case. For the same compound, the Potency entry in assay [15], in assay [17] and in assay [19] was “inactive” throughout. For the same compound, the compound was classed as inactive in assay [13]. The activity change, positive = activation in [16] (at 92.4 µM (top of the series)) is -2.77% (inactive) and -4.37% (inactive).
With `CC#C[C@]1(O)CC[C@H]2[C@@H]3CCC4=CC(=O)CCC4=C3[C@@H](c3ccc(N(C)C)cc3)C[C@@]21C`, the Potency result in assay [20], in assay [2], in [6], in assay [7], in assay [9] and in assay [10] was “inactive” in each case. Besides, the Potency result in [11], in assay [14], in assay [17] and in assay [19] was “inactive” throughout. The Potency in assay [8] was 21.7 µM (active) and 29.8 µM (active); in assay [15], 26.6 µM (active); in assay [18] it was 49 µM (active). Further, the compound was called inactive in [13]. Also, the activity change, positive = activation in assay [16] (at 42.5 µM (top of the series)) is -53.3% (inactive); in [16] (at 92.4 µM (top of the series)), -62.2% (inactive).

These data come from PubChem BioAssay (Tox21).
